# Assay outcomes: PubChem BioAssay, National Center for Advancing Translational Sciences (NCATS)
# Only some compounds are listed: those with a hit (about 10% of all), similar ones and a draw of the others.
# FLuc inh-1: inhibitors of firefly (Photinus pyralis) luciferase; purified P. pyralis luciferase, luminescence, biochemical; Potency, µM (series often up to 115 µM), actives largely listed as inhibitors; 2.5% of 76,000 active; AID 1347043; further: nearly all actives have a fitted effect of over 65% in size
# Target sequence (P08659 whole entry, looked up): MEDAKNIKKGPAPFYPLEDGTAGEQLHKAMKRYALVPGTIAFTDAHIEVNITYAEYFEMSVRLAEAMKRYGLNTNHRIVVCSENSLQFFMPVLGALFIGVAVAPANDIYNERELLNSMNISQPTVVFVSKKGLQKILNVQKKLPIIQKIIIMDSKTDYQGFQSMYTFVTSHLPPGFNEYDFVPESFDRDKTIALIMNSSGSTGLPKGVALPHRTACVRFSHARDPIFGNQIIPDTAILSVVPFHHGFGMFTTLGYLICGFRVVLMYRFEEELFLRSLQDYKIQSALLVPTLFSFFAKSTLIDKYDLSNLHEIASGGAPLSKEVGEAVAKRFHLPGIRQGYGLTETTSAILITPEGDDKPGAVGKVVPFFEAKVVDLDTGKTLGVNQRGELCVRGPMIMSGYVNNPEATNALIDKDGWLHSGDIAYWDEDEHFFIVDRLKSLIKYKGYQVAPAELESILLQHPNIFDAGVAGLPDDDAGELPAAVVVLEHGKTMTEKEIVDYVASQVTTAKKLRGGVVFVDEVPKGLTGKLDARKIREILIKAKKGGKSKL
#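 Luminescence read by CCD imager after adding enzyme (10nM final) to wells holding compound, titrated in qHTS. Substrates 10uM each D-luciferin and ATP; buffer 50mM Tris acetate pH 7.5, 10mM Mg acetate, Tween-20, BSA.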
# 3T3 cytotox: kills NIH 3T3 cells. NIH 3T3 viability, CellTiter-Glo ATP luminescence, 48-72 h. Potency, µM (series often up to 96.7 µM), usual class: inhibitors. 4.3% of 94,000 active. AID 1345082; further: nearly all actives have a fitted effect of over 55% in size
#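 Cytotoxicity is measured as loss of cellular ATP: NIH 3T3 cells (400/well) are exposed to compound for 48 or 72 hr at 37 °C, then CellTiter-Glo luminescence is imaged after 10 min at room temperature.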
# NPR1 antag: blocks ANP-stimulated signaling of human Npr1 receptor. AID 1347048. Potency, µM (highest dose often 46.3 µM), usual class: inhibitors. HEK293 hNpr1 GloSensor cGMP, ANP-stimulated luminescence. P16066. 1.6% of 76,000 active; calls by dose curve; further: nearly all actives have a fitted effect of over 60% in size
#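 Compound pre-incubated 30 min at room temperature on GloSensor-loaded HEK293 cells stably carrying hNpr1 and the pGS-40F cGMP biosensor. Stimulation uses hNppA at 0.1 nM final; luminescence is taken at baseline and 20 min post-agonist.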
# HEK293 tox: kills HEK 293 cells. HEK 293 viability, ATP luminescence (CellTiter-Glo), 48-72 h. Potency, µM (doses to about 115 µM), hits mostly inhibitors. AID 1345083. 6.6% of 94,000 active; further: nearly all actives have a fitted effect of over 60% in size
#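 CellTiter-Glo luminescence (cellular ATP) was read after 48 or 72 hr of compound exposure at 37 degree Celsius. Cells were HEK 293 plated at 250 cells/well.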
# GPT2 inhibitor: blocks human glutamate pyruvate transaminase 2; Q8TD30; Recombinant GPT2, coupled pyruvate oxidase/HRP Amplex Red fluorescence; Potency, µM (series often up to 57.7 µM), hits mostly inhibitors; 0.25% of 100,000 active; AID 1671188; further: nearly all actives have a fitted effect of over 60% in size
#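 GPT2 10ng/uL, a-KG 250uM, L-Ala 2mM, HEPES pH7.5 + 0.0001% Tween; 30 min RT. Then Amplex mix (PO/HRP/ThPP), 30 min RT dark, fluorescence. AOA 50uM used as positive control.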
# FLuc SDR no ATP: stabilizes firefly luciferase without ATP; Potency, µM (highest dose often 32.7 µM), hits mostly activators; 7.8% of 1,300 active; shares compounds with FLuc inh-1; Purified FLuc-C-HiBiT, Nano-Glo HiBiT luminescence, no ATP; further: nearly all actives have a fitted effect of over 55% in size
# FLuc SDR ATP: binders stabilizing firefly luciferase, plus ATP; shares compounds with FLuc inh-1; purified FLuc-C-HiBiT + ATP, HiBiT complementation luminescence; Potency, µM (series often up to 32.7 µM), hits mostly activators; 8.7% of 1,300 active; AID 1963319;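 further: signal reports ligand binding via conformational change of the enzyme rather than luciferase catalysis; nearly all actives have a fitted effect of over 55% in size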
# FLuc inh-2: firefly luciferase enzyme inhibition | AID 1963320 | shares compounds with FLuc inh-1 | 42% of 1,300 active | purified FLuc-C-HiBiT enzyme, luciferin luminescence | Potency, µM (top dose mostly 32.7 µM), actives largely listed as inhibitors; further: nearly all actives have a fitted effect of over 70% in size
# Hits are given with their value; 0 = inactive; ? = inconclusive; - = no result given; [ ] = another dose, or the depositor's remark. Unless noted, the call rests on the fitted dose curve; in most records, active means well fitted curve in the direction sought with a large enough effect; inconclusive means small, poorly fitted or top-dose-only effect, or another doubt; inactive means no such curve, though single readings can be large; an effect the other way counts as inactive or inconclusive.
SMILES,FLuc inh-1,3T3 cytotox,NPR1 antag,HEK293 tox,GPT2 inhibitor,FLuc SDR no ATP,FLuc SDR ATP,FLuc inh-2
COc1ccc(CCNc2nc3ccccc3c3nc(-c4cccc(C)c4)nn23)cc1OC,-,-,-,-,-,0,0,?
Cn1cc(-c2cnc(Nc3ccc(N4CCOCC4)cc3)c3c2CCO3)cn1,4µM,?,0,?,?,?,?,14µM
Cc1c(NC(=O)c2ccc(I)o2)cccc1-c1nc2ccccc2s1,-,-,-,-,-,0,0,7µM
CNc1ccc2cc(-c3nc4ccc(C(=O)O)cc4s3)ccc2c1,-,-,-,-,-,1.11µM,0.014µM,0.007µM
Cc1noc(C)c1Cc1ccc(C(=O)N2CCCCCCN(C)C(=O)[C@@H]3CCC[C@@H]32)o1,0,0,0,?,0,-,-,-
CSc1ccc(-c2nc3c([nH]2)CC(C)(C)CNC3=O)cc1,13µM,0,0,?,0[11.5 µM],0,0,?
COc1cc(NC(=O)Nc2cccc(-c3ccc(N4CCOCC4)nn3)c2)cc(OC)c1,0.71µM,32µM,?,?,0,?,?,1.8µM
CCCNC(=O)N1CCC(c2noc(-c3ccccc3)n2)C1 (stereo unspecified),0,?,0,?,0,-,-,-
O=C(c1ccccc1Cl)N1CCCN(c2ccnc3ccnn23)CC1,-,?,-,0,0,-,-,-
O=C(Nc1ccccc1F)N1CCCN(CCn2nc3n(c2=O)CCCC3)CC1,-,0,-,0,-,-,-,-
O=C1COCC2(CN(c3ccc(C(F)(F)F)cn3)C2)CN1c1ccc(F)cc1,0,?,0,?,0,-,-,-
O=C(O)c1cccc2c1CCN2C(=O)c1ccc(F)cc1,1.3µM,?,?,0,0,0,1.2µM,1.8µM
CC(C)c1noc(-c2ccn3c(CNC(=O)c4ccc(N(C)C)cc4)nnc3c2)n1,0,0,0,0,0,-,-,-
CN(C)c1ccc(CN2CCNc3cc(-c4ccccc4)ncc3C2)cc1,0,?,0,?,0,-,-,-
Cc1ccc(NC(=O)c2ccc3c(c2)N(C)C2CCCN2C3=O)cc1F (stereo unspecified),1.3µM,0,?,?,0,0,4.4µM,8.8µM
COc1ccc(-c2nc3ccccc3s2)cc1NC(=O)c1ccc(F)cc1,-,-,-,-,-,0,0,0
CN1c2cc(C(=O)Nc3cccc(F)c3)ccc2C(=O)N2CCCCCC21 (stereo unspecified),8.9µM,?,0,?,0,0,0,?
CSc1ccc(NC(=O)c2ccc3c(c2)N(C)C2CCCN2C3=O)cc1 (stereo unspecified),14.1µM,0,0,?,0,0,?,?
COc1cccc(CC(=O)N2CCC3(CC2)CC(N2CCCC2)CCO3)c1 (stereo unspecified),-,0,-,0,0,-,-,-
COc1ccccc1OC(C)C(=O)Nc1cccc(-c2nc3ccccc3s2)c1 (stereo unspecified),-,-,-,-,-,0,0,?
NC(=O)CC1CCN(c2ncnc3c2cnn3-c2ccccc2)CC1,-,-,-,-,-,0,0,0
COc1ccc(C(=O)N2CCC3(CC2)CC(N(Cc2ccccc2)C2CC2)CCO3)cc1 (stereo unspecified),0,?,0,?,0,-,-,-
O=C(c1ccccc1F)N1CCC(C(=O)N2CCCC(c3nc4ccncc4[nH]3)C2)CC1 (stereo unspecified),-,0,-,0,0,-,-,-
O=C(O)CCC1CCN(c2cc(NC3CC3)ncn2)CC1,5.01µM,0,0,0,0,0,3.94µM,3.13µM
Cc1ccc(-c2cc3c(=O)n(CCNC(=O)c4ccoc4)ccn3n2)cc1C,7.1µM,?,0,?,0,0,0,?
SMILES,FLuc inh-1,3T3 cytotox,NPR1 antag,HEK293 tox,GPT2 inhibitor,FLuc SDR no ATP,FLuc SDR ATP,FLuc inh-2
COc1ccc2cc(C3CN(C(=O)CCc4n[nH]c(C)n4)CCO3)ccc2c1 (stereo unspecified),2.5µM,?,?,0,0,?,?,9.9µM
COc1ccc(C(=O)Nc2cc(S(=O)(=O)c3ccc(Cl)cc3)c(O)c(C)c2C)cc1,-,-,-,-,-,0,0,0
COc1ccc(-c2cc3c(cn2)CN(Cc2ccncc2)CCN3)cc1,3.16µM,?,?,?,0,0,?,?
O=C(Nc1ccc2c(c1)OCCO2)N1CCC(c2nc(C3CCOCC3)no2)CC1,10µM,0,0,0,0,0,0,?
O=C(Nc1ccccc1)N1CCc2nc(C3CC3)nc(-c3ccc(Cl)cc3)c2C1,0,?,0,?,0,0,0,0
CC(Cn1cccn1)Nc1ccc(-c2nc(-c3ccccc3F)no2)cn1 (stereo unspecified),3.5µM,?,?,45µM,0,0,?,9.9µM
COc1ccc(-c2nc(C)nc3c2CN(C(=O)Cc2ccc(F)cc2)CC3)cc1,-,0,-,0,0,-,-,-
CN(C)c1ccc(-c2noc([C@@H]3CCCN3Cc3cnc4ccccc4c3)n2)cn1,14µM,?,14µM,?,?,0,0,0
CCCOC(=O)CSc1ncnc2sc3c(c12)CCC(C)C3 (stereo unspecified),-,-,-,-,-,0,0,?
CCOc1ccc2nc(NC(=O)c3ccccc3)sc2c1,-,-,-,-,-,?,?,0.881µM
COc1cccc(NC(=O)C2(C)CCc3cnc(N4CCOCC4)nc32)c1 (stereo unspecified),0,?,0,?,0,-,-,-
O=C(Nc1cccc(-c2ccc(N3CCOCC3)nn2)c1)Nc1cccc(Cl)c1F,1.6µM,32µM,?,22µM,0,0,0,5.6µM
O=c1oc2c(CN3CCCC3)c(O)ccc2cc1-c1ccccc1,-,-,-,-,-,0,0,0
COC1CCOC2(CCN(C(=O)CCCc3ccccc3)CC2)C1 (stereo unspecified),6.3µM,0,0,0,0,0,?,?
O=C(Nc1ccc(-c2nc3ccccc3s2)cc1)c1c(F)c(F)c(F)c(F)c1F,-,-,-,-,-,0,0,0
Cc1csc(NC(=O)c2nc3c(o2)CCN(Cc2cccc(F)c2)CC3)n1,2.82µM,?,0,50.1µM,0,0,?,14.3µM
COc1cccc(CN2CCNc3cc(Nc4cccnc4)ncc3C2)c1,11.2µM,?,0,?,0,0,0,?
